# Measured values published in article PMC12864922, “TDP-43 directly inhibits mRNA accumulation in neurites through modulation of mRNA stability”.
# The full ranking holds about 9,900 sequences; the median of “r (bound/input frequency ratio)” is about 0.7, and the highest 2% start at about 6.5. What follows is part of a selection rich in the highest values, with near analogues and random picks from the rest.
# B1: ENSMUSG00000061578.87|Ksr2 (ssRNA)
# RNA: GGGAGUUCUACAGUCCGACGAUCGCUUCGAUAUCCGCAUGCUAGGGUUAAACUUGCAAACAUCUGAUUUUAGAGGUCCCAUUCCAAGAUGGAAGUCACCGGUUGCCGCUGAGCACACAAUUCUGAAGGACAGUAGGCAGUCCUGCAGGUCUUUUUUAGCACAGGGCCUCUCUGGGGACCAGUCCCUGGCCUUCACCCUUCUCCCAUUUUGUAAGAACACUGUUCUAACUCACCUCAUGCCCACGCUACCCUGGGCAACUGGAGAACACCAUAGCGUUUCAGCUGAUGUGACAUUUGGUGUGACCUCUUGCGGUCGCACUAGUGUGGAAUUCUCGGGUGUCAAGG
# B2: ENSMUSG00000058297.287|Spock2|119:124 (ssRNA)
# RNA: GGGAGUUCUACAGUCCGACGAUCGCUUCGAUAUCCGCAUGCUAAGAGAGAGAGAGAGAGAGAGAGAGAGAGAGAGAGAGAAAGAGAGAGAGAAUGAGAGAGAAUGAGAGAGAGAAUACCCGAGGGCCACCCUGAUGCCCAGGAAGAGUGAGGGCAGCCCCCACACACGUGGAAGAGGCUGGGCAGCUAGCUACUGGGGACCUUGUGCUGAGGCUUCCAGGACAAAGCCCCAGUCUGGCUCUCCCCCAGCCUCUCAGGGGCACUGGCUGGUCACAUCCACUGAGUAUUGAUCGGUUGGACUUUACUCUUGCGGUCGCACUAGUGUGGAAUUCUCGGGUGUCAAGG
# B3: ENSMUSG00000058297.296|Spock2|65:70 (ssRNA)
# RNA: GGGAGUUCUACAGUCCGACGAUCGCUUCGAUAUCCGCAUGCUAAGAGAAUGAGAGAGAGAAUACCCGAGGGCCACCCUGAUGCCCAGGAAGAGUGAGGGCAGCCCCCACACACGUGGAAGAGGCUGGGCAGCUAGCUACUGGGGACCUUGUGCUGAGGCUUCCAGGACAAAGCCCCAGUCUGGCUCUCCCCCAGCCUCUCAGGGGCACUGGCUGGUCACAUCCACUGAGUAUUGAUCGGUUGGACUUUAGGGAAGAGCCUCCUCCUUCCCAUUCCUUUCUGCCACCCUGGAAUGGCCACCUUACUCUUGCGGUCGCACUAGUGUGGAAUUCUCGGGUGUCAAGG
# B4: ENSMUSG00000058297.298|Spock2|53:58 (ssRNA)
# RNA: GGGAGUUCUACAGUCCGACGAUCGCUUCGAUAUCCGCAUGCUAAGAGAAUACCCGAGGGCCACCCUGAUGCCCAGGAAGAGUGAGGGCAGCCCCCACACACGUGGAAGAGGCUGGGCAGCUAGCUACUGGGGACCUUGUGCUGAGGCUUCCAGGACAAAGCCCCAGUCUGGCUCUCCCCCAGCCUCUCAGGGGCACUGGCUGGUCACAUCCACUGAGUAUUGAUCGGUUGGACUUUAGGGAAGAGCCUCCUCCUUCCCAUUCCUUUCUGCCACCCUGGAAUGGCCACCUUAAUCGUCAUCUCCCUCUUGCGGUCGCACUAGUGUGGAAUUCUCGGGUGUCAAGG
# B5: ENSMUSG00000058297.293|Spock2|83:88 (ssRNA)
# RNA: GGGAGUUCUACAGUCCGACGAUCGCUUCGAUAUCCGCAUGCUAAAAGAGAGAGAGAAUGAGAGAGAAUGAGAGAGAGAAUACCCGAGGGCCACCCUGAUGCCCAGGAAGAGUGAGGGCAGCCCCCACACACGUGGAAGAGGCUGGGCAGCUAGCUACUGGGGACCUUGUGCUGAGGCUUCCAGGACAAAGCCCCAGUCUGGCUCUCCCCCAGCCUCUCAGGGGCACUGGCUGGUCACAUCCACUGAGUAUUGAUCGGUUGGACUUUAGGGAAGAGCCUCCUCCUUCCCAUUCCUUUCUGCCACCUCUUGCGGUCGCACUAGUGUGGAAUUCUCGGGUGUCAAGG
# B6: ENSMUSG00000058297.295|Spock2|71:76 (ssRNA)
# RNA: GGGAGUUCUACAGUCCGACGAUCGCUUCGAUAUCCGCAUGCUAAAUGAGAGAGAAUGAGAGAGAGAAUACCCGAGGGCCACCCUGAUGCCCAGGAAGAGUGAGGGCAGCCCCCACACACGUGGAAGAGGCUGGGCAGCUAGCUACUGGGGACCUUGUGCUGAGGCUUCCAGGACAAAGCCCCAGUCUGGCUCUCCCCCAGCCUCUCAGGGGCACUGGCUGGUCACAUCCACUGAGUAUUGAUCGGUUGGACUUUAGGGAAGAGCCUCCUCCUUCCCAUUCCUUUCUGCCACCCUGGAAUGGCCCUCUUGCGGUCGCACUAGUGUGGAAUUCUCGGGUGUCAAGG
# B7: ENSMUSG00000058297.288|Spock2|113:118 (ssRNA)
# RNA: GGGAGUUCUACAGUCCGACGAUCGCUUCGAUAUCCGCAUGCUAAGAGAGAGAGAGAGAGAGAGAGAGAGAGAGAAAGAGAGAGAGAAUGAGAGAGAAUGAGAGAGAGAAUACCCGAGGGCCACCCUGAUGCCCAGGAAGAGUGAGGGCAGCCCCCACACACGUGGAAGAGGCUGGGCAGCUAGCUACUGGGGACCUUGUGCUGAGGCUUCCAGGACAAAGCCCCAGUCUGGCUCUCCCCCAGCCUCUCAGGGGCACUGGCUGGUCACAUCCACUGAGUAUUGAUCGGUUGGACUUUAGGGAAGCUCUUGCGGUCGCACUAGUGUGGAAUUCUCGGGUGUCAAGG
# B8: ENSMUSG00000058297.289|Spock2|107:112 (ssRNA)
# RNA: GGGAGUUCUACAGUCCGACGAUCGCUUCGAUAUCCGCAUGCUAAGAGAGAGAGAGAGAGAGAGAGAGAAAGAGAGAGAGAAUGAGAGAGAAUGAGAGAGAGAAUACCCGAGGGCCACCCUGAUGCCCAGGAAGAGUGAGGGCAGCCCCCACACACGUGGAAGAGGCUGGGCAGCUAGCUACUGGGGACCUUGUGCUGAGGCUUCCAGGACAAAGCCCCAGUCUGGCUCUCCCCCAGCCUCUCAGGGGCACUGGCUGGUCACAUCCACUGAGUAUUGAUCGGUUGGACUUUAGGGAAGAGCCUCCUCUUGCGGUCGCACUAGUGUGGAAUUCUCGGGUGUCAAGG
# B9: ENSMUSG00000058297.290|Spock2|101:106 (ssRNA)
# RNA: GGGAGUUCUACAGUCCGACGAUCGCUUCGAUAUCCGCAUGCUAAGAGAGAGAGAGAGAGAGAAAGAGAGAGAGAAUGAGAGAGAAUGAGAGAGAGAAUACCCGAGGGCCACCCUGAUGCCCAGGAAGAGUGAGGGCAGCCCCCACACACGUGGAAGAGGCUGGGCAGCUAGCUACUGGGGACCUUGUGCUGAGGCUUCCAGGACAAAGCCCCAGUCUGGCUCUCCCCCAGCCUCUCAGGGGCACUGGCUGGUCACAUCCACUGAGUAUUGAUCGGUUGGACUUUAGGGAAGAGCCUCCUCCUUCUCUUGCGGUCGCACUAGUGUGGAAUUCUCGGGUGUCAAGG
# Target: TDP-43 (Homo sapiens, UniProt Q13148 1-414)
# Sequence (Q13148 whole entry): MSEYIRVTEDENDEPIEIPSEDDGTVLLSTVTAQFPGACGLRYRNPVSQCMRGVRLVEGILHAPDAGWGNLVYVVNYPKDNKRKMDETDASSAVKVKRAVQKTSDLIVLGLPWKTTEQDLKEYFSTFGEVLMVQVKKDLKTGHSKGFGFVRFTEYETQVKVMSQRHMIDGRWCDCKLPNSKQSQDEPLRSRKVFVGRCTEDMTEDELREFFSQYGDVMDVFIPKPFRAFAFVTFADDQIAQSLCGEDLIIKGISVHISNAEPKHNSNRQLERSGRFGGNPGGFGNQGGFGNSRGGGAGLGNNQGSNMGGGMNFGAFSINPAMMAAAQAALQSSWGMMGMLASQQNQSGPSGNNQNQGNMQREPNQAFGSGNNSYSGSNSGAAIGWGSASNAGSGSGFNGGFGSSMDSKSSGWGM
# Assay: RNA Bind-n-Seq with designed 260-mer pool; 25 mM Tris-HCl, 150 mM KCl, 3 mM MgCl2, BSA (printed 500 mg/mL), 20 units/mL SUPERase IN; pH not stated; 500 nM RNA pool, 1 h, 4 C; TDP-43 5, 50, 500 nM; high values mean tight binding
# Conditions: protein: recombinant; tags: SBP (GST cleaved off with PreScission; pGEX-GST-SBP)
# Method in brief: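 Duplicate measurements used two independent batches of recombinant SBP-tagged TDP-43, which was captured on streptavidin beads at 5, 50 or 500 nM. The beads were incubated with 500 nM of an in vitro-transcribed 260-nt 3′ UTR oligo pool for 1 h at 4 °C in 25 mM Tris-HCl, 150 mM KCl, 3 mM MgCl2, BSA and SUPERase IN. After washing, biotin elution, reverse transcription, PCR amplification and sequencing, binding was expressed as R: each oligo's normalized read abundance in the bound sample over its abundance in input.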
row,Binder,binding signal
1,B1,0.338 R (bound/input frequency ratio)
2,B2,7.84 R (bound/input frequency ratio)
3,B3,4.88 R (bound/input frequency ratio)
4,B4,2.36 R (bound/input frequency ratio)
5,B5,3.42 R (bound/input frequency ratio)
6,B6,3.59 R (bound/input frequency ratio)
7,B7,7.71 R (bound/input frequency ratio)
8,B8,7.59 R (bound/input frequency ratio)
9,B9,8.37 R (bound/input frequency ratio)
